Results as given in the supplement of paper PMC10338343.
± gives the standard deviation.

What follows are sequences tested on EfPiwi piRISC loaded with L1MC piRNA (26 nt) (assay: pre-steady-state target cleavage rate (min^-1); auxiliary factor: 500 nM Ephydatia muelleri Gtsf1; guide: L1MC piRNA 5'p-UAACUAAAUACUAUGCAAGCUGUAGG; MIWI and MILI are mouse PIWI proteins and EfPiwi is from a freshwater sponge; tags in brackets are library labels; higher = faster piRNA-guided slicing of the target).
Summary of the method: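 In this Cleave-'n-Seq assay, uncleaved targets were sequenced and normalised to depth and to weakly complementary targets. They came from a transcribed, DNA-blocked target RNA library […] mixed with 1 nM active affinity-purified piRISC carrying one synthetic guide, with or without 500 nM GTSF1 partner protein, in HEPES–potassium acetate buffer at 33 °C for 0–8 or 0–960 min. After three trials were pooled and k3 was capped at 0.0001 min^-1, the pre-steady-state cleavage rate was obtained from a burst-and-steady-state fit.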

| Sequence | pre-steady-state target cleavage rate |
| --- | --- |
| UCCUGCAUGAGCUUGCAUAGUAUUUAGUUA | 0.0163 ± 0.0047 |
| UCCUGGUACAGGCUUGCAUAGUAUUUAGUUA | 0.00759 ± 0.0028 |
| UCCUGGAUGAGCAUGCAUAGUAUUUAGUUA | 0.0207 ± 0.0065 |
| UCCUGGAUCACCUUGCAUAGUAUUUAGUUA | 0.018 ± 0.0063 |
| UCCUGGAACAGCUUGGAUAGUAUUUAGUUA | 0.0302 ± 0.0072 |
| UCCUGGAACUGCUUGCAUAGUUUUUAGUUA | 0.00498 ± 0.0026 |
| UCCUGGAUGAGUCUUGCAUAGUAUUUAGUUA | 0.00527 ± 0.0024 |
| UCCUGGAUGAGCUUGCAUAGUAUUUAGUGA | 0.00681 ± 0.0032 |
| UCCUGGAUCAGAUUGCAUAGUAUUUAGUUA | 0.0613 ± 0.011 |
| UCCUCCUACAGUUGCAUAGUAUUUAGUUA | 0.0777 ± 0.021 |
| UCCUCCUACAGCUUGCAUUGUUUUUAGUUA | 0.00277 ± 0.0025 |
| UCCUCCCUACAGCUUGCAUAGUAUUUAGUUA | 0.0606 ± 0.017 |
| UCCUGGAAGAGCUUGCAUAGUUUUUAGUUA | 0.00316 ± 0.003 |
| UCCUGGAUGAGCAAGCAUAGUAUUUAGUUA | 0.0118 ± 0.0048 |
| UCCUCCGACAGCUUGCAUAGUAUUUAGUUA | 0.101 ± 0.026 |
| UCCUGGUACAGCUUGCAUAGUAUUUGGUUA | 0.00525 ± 0.002 |
| UCCUGGAUGUGCUUCGCAUAGUAUUUAGUUA | 0.0132 ± 0.0048 |
| UCCUGCUACAGCUUGCAUAGUAAUUAGUUA | 0.0061 ± 0.0022 |
| UCCUGCUACGCUUGCAUAGUAUUUAGUUA | 0.0122 ± 0.0033 |
| UCCUCCUACACCUUGCAUAGUAUUUAGUUA | 0.0762 ± 0.025 |
| UCCUGGAUGUCCUUGCAUAGUAUUUAGUUG [g2:g19:cont:t1G] | 0.00478 ± 0.0018 |
| UCCUGGUACAGCUUGCAUAGUACUUAGUUA | 0.00275 ± 0.0022 |
| UCCUGGAUGAGCUUGCAUAGUAUUCAGUUA | 0.00256 ± 0.0023 |
| UCCUGGAUGUCCUGGCAUAGUAUUUAGUUA | 0.0055 ± 0.0047 |
